nsP2pro inh – Primary qHTS for inhibitors of NSP2Pro chikungunya virus (CHIKV) | Potency, µM (highest dose often 24.9 µM), hits mostly inhibitors | FRET peptide cleavage, nsP2pro, fluorescence 1 h | actives 1.1% (n = 31,000) | Polyprotein P1234 (Chikungunya virus (strain S27-African prototype)), Q8JUX6; note: nearly all actives have a fitted effect of over 60% in size
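Enzyme 150 nM, substrate 2.5 uM (both final); Tris-HCl 10 mM pH 8.0 + 0.01% Tween 20; cpd up to 25 uM, 7 pts; 15 min preinc., 1 h RT; fluorescence ex 525/em 598.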
CHIKV nsP2 cell – Secondary cell base assay for inhibitors of NSP2Pro Chikungunya virus (CHIKV); actives 10% (n = 450); Potency, µM (highest dose often 51.1 µM), actives largely listed as inhibitors; shares compounds with nsP2pro inh; cell-based CHIKV nsP2 protease reporter assay; note: nearly all actives have a fitted effect of over 70% in size
NSP2 full ctr – Selectivity profile for inhibitors of NSP2Pro chikungunya virus (CHIKV): Full length NSP2 enzyme counterscreen (CHIKV-NSP2). actives 39% (n = 410). shares compounds with nsP2pro inh. Potency, µM (highest dose often 50.7 µM), actives largely listed as inhibitors. Full-length CHIKV NSP2 protease enzymatic counterscreen; note: nearly all actives have a fitted effect of over 65% in size
Furin counter – Selectivity profile for inhibitors of NSP2Pro chikungunya virus (CHIKV): Human furin counterscreen. shares compounds with nsP2pro inh. Potency, µM (series often up to 50.6 µM), actives largely listed as inhibitors. AID 1964102, 2024. actives 6% (n = 410). Recombinant human furin enzymatic counterscreen, fluorogenic substrate
NS23 peptide cs – Selectivity profile for inhibitors of NSP2Pro chikungunya virus (CHIKV): Endogenous NS2/3 peptide Counterscreen | shares compounds with nsP2pro inh | Purified CHIKV nsP2 protease, endogenous NS2/3 peptide cleavage | Potency, µM (top dose mostly 51 µM), usual class: inhibitors | actives 34% (n = 410) | AID 1964103, 2024; note: nearly all actives have a fitted effect of over 55% in size
Papain cs – Selectivity profile for inhibitors of NSP2Pro chikungunya virus (CHIKV): Papain Counterscreen; shares compounds with nsP2pro inh; actives 5% (n = 410); Potency, µM (series often up to 51 µM), usual class: inhibitors; purified papain protease activity, enzymatic inhibition; AID 1964104, 2024
Target sequence (P00784 whole entry, looked up): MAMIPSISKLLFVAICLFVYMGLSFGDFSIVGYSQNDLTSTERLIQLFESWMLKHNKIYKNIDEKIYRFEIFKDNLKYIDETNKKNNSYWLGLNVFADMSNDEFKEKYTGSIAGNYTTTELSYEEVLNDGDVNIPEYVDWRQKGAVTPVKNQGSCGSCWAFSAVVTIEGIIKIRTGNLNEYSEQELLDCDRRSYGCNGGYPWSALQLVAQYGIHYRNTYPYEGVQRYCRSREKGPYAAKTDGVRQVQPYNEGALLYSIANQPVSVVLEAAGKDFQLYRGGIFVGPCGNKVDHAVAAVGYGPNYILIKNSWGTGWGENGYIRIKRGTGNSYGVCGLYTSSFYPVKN
nsP2pro confirm – Confirmatory qHTS for inhibitors of NSP2Pro chikungunya virus (CHIKV); shares compounds with nsP2pro inh; Potency, µM (doses to about 25.5 µM), most hits filed as inhibitors; AID 1964105, 2024; actives 43% (n = 410); CHIKV nsP2 protease enzymatic activity, qHTS; note: nearly all actives have a fitted effect of over 75% in size
HCV NS3 4A cs – Selectivity profile for inhibitors of NSP2Pro chikungunya virus (CHIKV): NS34A-HCV Counterscreen; actives 20% (n = 410); Potency, µM (series often up to 50.9 µM), hits mostly inhibitors; AID 1964106, 2024; HCV NS3/4A protease biochemical counterscreen; shares compounds with nsP2pro inh; note: nearly all actives have a fitted effect of over 55% in size
Each line names hits and unclear results; the compound was inactive in the other large screens (follow-up assays come after a bar, where shown). The entries come from a sample that favours hits as a whole. Calls come from the whole dose curve.

Cc1cc(F)ccc1NC(=O)CCC1CCCN(C(=O)CC2=CCCCC2)C1 (stereo unspecified)	none
Cc1cc(CCCOc2c(C)cc(-c3noc(C(F)(F)F)n3)cc2C)on1	nsP2pro inh inconclusive | CHIKV nsP2 cell inactive | NSP2 full ctr inactive | Furin counter inactive | NS23 peptide cs inactive | Papain cs inactive | nsP2pro confirm inactive | HCV NS3 4A cs inactive
Oc1cccc(O)c1O	nsP2pro inh 8.81µM | CHIKV nsP2 cell inactive | NSP2 full ctr 14.6µM | Furin counter inactive | NS23 peptide cs 8.19µM | Papain cs inactive | nsP2pro confirm 1.79µM | HCV NS3 4A cs 3.26µM
CCCCCCCCCCCCCCCC(=O)OC1CCCn2c1nc(C)c(CCN1CCC(c3noc4cc(F)ccc34)CC1)c2=O (stereo unspecified)	none
Cc1cc(-c2ccc(/C=C3\SC(=Nc4ccc(Cl)c(C(=O)O)c4)NC3=O)o2)c([N+](=O)[O-])cc1C	none
O=C(Nc1ccc(-c2nc3ccccc3[nH]2)cc1)Nc1ccc2c(c1)CCCO2	none
CCc1ccc(NCc2cc3cc4c(cc3n(CC(=O)Nc3ccc(Cl)cc3)c2=O)OCO4)cc1	nsP2pro inh inconclusive | CHIKV nsP2 cell inactive
Cc1c(C(=O)OCC2CCCCO2)[nH]c2c1C(=O)CC(c1ccco1)C2 (stereo unspecified)	nsP2pro inh 7.94µM | CHIKV nsP2 cell 14.6µM | NSP2 full ctr inactive | Furin counter inconclusive | NS23 peptide cs inactive | Papain cs inactive | nsP2pro confirm inactive | HCV NS3 4A cs inactive
COC1=C(OC)C(=O)C(CC=C(C)CCC=C(C)CCC=C(C)CCC=C(C)CCC=C(C)CCC=C(C)CCC=C(C)CCC=C(C)CCC=C(C)CCC=C(C)C)=C(C)C1=O	none
O=C(COc1ccccc1CNc1ccc(F)cc1)Nc1ccc(Cl)cc1	none
CC(C)n1nc(-c2ccc(NC(=O)Nc3cccc(C(F)(F)F)c3)cc2)c2c(N)ncnc21	none
CCC(C)C(N)C(=O)NCCN1CCOCC1 (stereo unspecified)	none
Cc1ccc(-c2cc3n(n2)CCCN(C(=O)CCc2cc(Cl)no2)C3)o1	nsP2pro inh 8.9µM | CHIKV nsP2 cell inactive | NSP2 full ctr inactive | Furin counter inactive | NS23 peptide cs inconclusive | Papain cs inactive | nsP2pro confirm inconclusive | HCV NS3 4A cs inactive
COc1ccc(NC(=O)C(OC(=O)CNC(=O)c2ccccc2)c2ccccc2)c(C)c1 (stereo unspecified)	none
Cc1ccc(S(=O)(=O)NCCC(=O)Nc2nc(-c3ccccc3)cs2)cc1	none
Cc1ncc(COP(=O)(O)O)c(C=O)c1O	nsP2pro inh inconclusive | CHIKV nsP2 cell inactive | NSP2 full ctr inactive | Furin counter inactive | NS23 peptide cs inactive | Papain cs inactive | nsP2pro confirm inactive | HCV NS3 4A cs inactive
O=C(Nc1nc2c(s1)CCCCCC2)Nc1ccc(F)cc1F	none
CC1(C)CC=C(C#Cc2ccccc2)c2cc(/C=C/c3ccc(C(=O)O)cc3)ccc21	none
CCCCN(CCCNC(=O)c1ccc(Sc2ccc(Cl)cc2)c(NC(C)=O)c1)c1ccccc1	none
CC12C=CC(=O)NC1CCC1C2CCC2(C)C(C(=O)Nc3cc(C(F)(F)F)ccc3C(F)(F)F)CCC12 (stereo unspecified)	none
C[n+]1cc(NC(=O)c2cccc(C(=O)Nc3cc4ccccc4[n+](C)c3)n2)cc2ccccc21	none
COc1ccc(C(=O)Nc2ccc(N(C)Cc3ccccc3)c(C(=O)O)c2)cc1	nsP2pro inh 5µM | CHIKV nsP2 cell inactive | NSP2 full ctr 5.2µM | Furin counter inconclusive | NS23 peptide cs 13µM | Papain cs inactive | nsP2pro confirm 8µM | HCV NS3 4A cs 3.3µM
C/C=C/c1ccc(OC)cc1	none
O=C(O)c1ccc(-c2ccc3ncnc(NCC4CCCO4)c3c2)o1 (stereo unspecified)	none
CC1CC=C2C1CC1(O)C(=O)CC2(C)C1(C)CO (stereo unspecified)	none
CCOc1cc(C)c(C(C)C)cc1S(=O)(=O)n1ccnc1CC	none
O=C(Nc1ccc(Cl)cc1)C1CCCN(C(=O)c2cccc(-c3ccco3)c2)C1 (stereo unspecified)	nsP2pro inh 7µM | CHIKV nsP2 cell inconclusive | NSP2 full ctr inactive | Furin counter inactive | NS23 peptide cs inactive | Papain cs inactive | nsP2pro confirm inconclusive | HCV NS3 4A cs inactive
C=C1C(=O)O[C@@H]2/C=C(/C)CC3C=C(C[C@H](OC(=O)/C(C)=C\C)[C@@H]12)C(=O)O3 (stereo partly specified)	none
Cc1ccccc1OC1=NS(=O)(=O)c2ccccc21	none
CC(C)c1noc([C@@H]2C[C@@H](O)CN2Cc2cc3ccccc3o2)n1	none
N#Cc1ccc(N2C[C@@H]3OCC(=O)N(CC4CCCCC4)[C@@H]3C2)nc1	none
Cc1ccccc1C1=CCN(c2ncc(NC(=O)c3ccc(Cl)cc3)cc2C(=O)O)CC1	nsP2pro inh inconclusive | CHIKV nsP2 cell inactive
C=C(C)C(=O)O[C@H]1C[C@@](C)(O)C2(O)CCC(C)(/C=C3/OC(=O)C(COC)=C31)O2 (stereo partly specified)	nsP2pro inh inconclusive | CHIKV nsP2 cell inconclusive | NSP2 full ctr inconclusive | Furin counter inactive | NS23 peptide cs inconclusive | Papain cs inactive | nsP2pro confirm inconclusive | HCV NS3 4A cs inconclusive
CC(=O)Nc1sc2c(c1-c1cccs1)CCNC2	none
CN(C)c1cccc(-c2ncc(F)c(N3CCC(C(N)=O)CC3)n2)c1	nsP2pro inh inconclusive | CHIKV nsP2 cell inactive | NSP2 full ctr inactive | Furin counter inactive | NS23 peptide cs inactive | Papain cs inactive | nsP2pro confirm inactive | HCV NS3 4A cs inactive
O=C(O)/C=C/c1ccc(O)c(O)c1	nsP2pro inh inconclusive | CHIKV nsP2 cell inactive | NSP2 full ctr inactive | Furin counter inactive | NS23 peptide cs inactive | Papain cs inactive | nsP2pro confirm inactive | HCV NS3 4A cs inconclusive
CCOC(=O)c1ccoc1-c1ccc2ncnc(NCc3ccc(C)o3)c2c1	none

Screening results from PubChem.
